VP16 counter: VP16 counterscreen qHTS for inhibitors of ROR gamma transcriptional activity; Potency, µM (series often up to 53.6 µM), actives largely listed as inhibitors; Drosophila S2 Gal4-VP16 UAS-luciferase, luminescence, 20 h; AID 2546, 2010; 310,000 compounds, 3.5% hits;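 note: Gal4-VP16 expression switched on by copper sulfate through the metallothionein promoter; nearly all actives have a fitted effect of over 50% in size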
Mito fusion yeast: qHTS Assay for Small Molecule Inhibitors of Mitochondrial Division or Activators of Mitochondrial Fusion. S. cerevisiae fusion-defective mutant growth rescue, CellTiterGlo 48 h. Potency, µM (top dose mostly 46.1 µM), hits mostly activators. 320,000 compounds, 0.23% hits. AID 485298, 2010; note: nearly all actives have a fitted effect of over 45% in size
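Yeast fusion mutant, YPEG (non-fermentable carbon), compound, 48 h at 37C non-permissive; CellTiterGlo added, 10 min RT, luminescence read. Rescued growth = division inhibition.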
Integrin act MD: qHTS for Activators of Integrin-Mediated Alleviation for Muscular Dystrophy | 350,000 compounds, 0.064% hits | AID 624291, 2012 | alpha7betagal myoblasts, beta-gal FDG fluorescence, 48 h | Potency, µM (top dose mostly 38.3 µM), hits mostly activators; note: nearly all actives have a fitted effect of over 60% in size
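alpha7betagal+/- myoblasts (passage 13, 250/well) treated 48 h at 37C with compounds at 1:260 dilution of DMSO stock. Lysed, then beta-galactosidase activity read as FDG fluorescence (ex 480/em 540) after 30 min, with pre-read for autofluorescence.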
BCR signal inh: qHTS Assay to Find Inhibitors of Chronic Active B-Cell Receptor Signaling; ABC-DLBCL IkBa-CBG/CBR reporter, luminescence ratio, 4 h; 340,000 compounds, 0.05% hits; Potency, µM (highest dose often 46.1 µM), usual class: inhibitors; AID 493014, 2011; active = well fitted inhibition curve with a large enough effect in the signal ratio, with a control signal flat, not every such curve was filed as active; inconclusive = small, poorly fitted or top-dose-only effect, or effect the other way, or a change in a side signal; the % refers to the signal ratio
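Cell line TMD8 (human ABC DLBCL), stably expressing tet-inducible CBG68-IkBa fusion and CBR; IMDM/0.5% FBS; cpd up to 46 uM; dox induction, 4 h, 37C/5% CO2; dual luminescence; green/red ratio; MG132 control.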
RORgamma inh: qHTS for inhibitors of ROR gamma transcriptional activity; Nuclear receptor ROR-gamma (Mus musculus), P51450; Drosophila S2 Gal4-RORgamma UAS-luciferase reporter, 20 h; Potency, µM (titrated, usually from 53.6 µM), usual class: inhibitors; 310,000 compounds, 5.4% hits; AID 2551, 2010; note: nearly all actives have a fitted effect of over 60% in size
Target sequence (P51450 whole entry, looked up, the tested form may be a part): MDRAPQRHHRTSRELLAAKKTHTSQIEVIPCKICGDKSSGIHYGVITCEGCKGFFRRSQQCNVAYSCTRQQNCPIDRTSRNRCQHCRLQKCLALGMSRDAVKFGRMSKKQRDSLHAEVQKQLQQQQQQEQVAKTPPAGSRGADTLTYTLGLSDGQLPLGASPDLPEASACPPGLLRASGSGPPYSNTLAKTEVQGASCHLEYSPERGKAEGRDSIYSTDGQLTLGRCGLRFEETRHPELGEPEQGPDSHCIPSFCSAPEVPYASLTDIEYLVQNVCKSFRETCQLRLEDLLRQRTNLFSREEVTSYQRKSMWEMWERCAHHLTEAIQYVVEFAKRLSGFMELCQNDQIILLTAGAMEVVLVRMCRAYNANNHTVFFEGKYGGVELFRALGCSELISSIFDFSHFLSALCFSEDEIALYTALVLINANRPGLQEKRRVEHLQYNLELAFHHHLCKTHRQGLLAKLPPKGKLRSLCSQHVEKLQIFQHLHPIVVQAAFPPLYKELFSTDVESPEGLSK
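Read-out: Photinus luciferase luminescence; inhibitors lower reporter signal. Insect Schneider cells with Gal4-ROR gamma fusion under metallothionein promoter, UAS reporter; 700 uM final copper sulfate induction, 20 hr, ambient temperature.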
uPA generation: qHTS for Inhibitors of Cell Surface uPA Generation; 330,000 compounds, 0.31% hits; Potency, µM (titrated, usually from 38.3 µM), actives largely listed as inhibitors; AID 540303, 2011; cell surface uPA generation assay, qHTS; active = well fitted inhibition curve with a large enough effect; inconclusive = small, poorly fitted or top-dose-only effect; inactive = no such curve, though single readings can be large or run the other way; tested in mouse RAW 264.7 cells; note: nearly all actives have a fitted effect of over 55% in size
Hits are given with their value; . = inactive; ? = inconclusive; / = no result shown; [ ] = remark or other dose. Sampled rows, rich in hits. Any-hit rate of the full collection: about 5.5%. Unless noted, calls come from the whole dose curve; as a rule, active = well fitted curve in the direction sought with a large enough effect; inconclusive = small, poorly fitted or top-dose-only effect, or another doubt; inactive = no such curve, though single readings can be large; an effect the other way counts as inactive or inconclusive.

SMILES	VP16 counter	Mito fusion yeast	Integrin act MD	BCR signal inh	RORgamma inh	uPA generation
COc1ccc(C(=O)NCc2nnc(SCC(=O)Nc3cc(C)cc(C)c3)o2)cc1OC	.	.	.	.	.	.
CC1(C)O[C@@H]2[C@H](O1)[C@@H](COS(=O)(=O)O)O[C@H]2n1c(=S)[nH]c2c(=O)[nH]c(N)nc21	/	.	.	.	/	.
NNC(=O)c1ccc(N2CCc3ccccc32)c([N+](=O)[O-])c1	.	.	.	.	?	.
O=C(CSc1nc2cc(C(=O)O)ccc2c(=O)n1-c1ccc(F)cc1)Nc1ccc(F)c(F)c1F	.	.	.	.	.	.
C=CCNC(=S)Nc1sc2c(c1C(N)=O)CCCC2	?	.	.	.	11µM	.
CCNC(=S)Nc1cc(-c2ccc(Cl)cc2)[nH]n1	11µM	.	?	.	6.3µM	.
Cc1ccc(C)c2[nH]c(=O)c(CN(Cc3ccco3)C(=O)Nc3ccccc3)cc12	.	14.1µM	.	?	.	.
Cc1csc(NC(=O)c2ccc3c(c2)OCO3)n1	.	.	.	?	?	.
CCNC(=S)N(CCc1c(C)[nH]c2ccc(C)cc12)Cc1cc(OC)c(OC)c(OC)c1	.	.	.	?	?	.
Cc1cc(/C=N/NC(=O)c2c(Br)cnn2C)c(C)n1-c1cccc(Br)c1	7.1µM	.	.	?	6.3µM	.
Cc1c(NC(=O)c2ccccc2NC(=O)COc2ccccc2)cccc1C(=O)O	12.6µM	.	.	?	7.94µM	.
Cc1ccn(C)c(=N)c1	.	.	.	.	.	.
CC(=O)c1ccc(NC(=O)CN2C(=O)c3cccnc3Sc3ccccc32)cc1	/	/	/	.	/	/
Cc1noc(C)c1-c1ccc2ncnc(N3CCC(C(=O)O)CC3)c2c1	.	/	/	/	.	/
O=C(N/N=C/c1ccccn1)c1cc(Br)ccc1O	4.5µM	.	?	?	4µM	.
Cc1ccc(C)c(N2CCN(CCCNC(=O)Cn3cc4c(n3)CCC(C)C4)CC2)c1 (stereo unspecified)	.	.	.	.	.	.
CN1c2ccccc2C(C)(C)C12C=Nc1c(ccc3ccccc13)O2 (stereo unspecified)	20µM	.	.	.	?	.
Cc1ccc(C(=O)N2CCC3CC2c2cc(-c4ccc5c(c4)OCO5)ccc23)cc1 (stereo unspecified)	/	/	.	/	/	.
O=C(Nc1nc2ccccc2s1)c1cc(-c2ccccc2)nn1-c1ccccc1	?	.	.	.	10µM	?
COc1ccc(C(=O)Nc2nc3ccccc3s2)cc1	?	.	.	?	5.01µM	?
O=C(NC(=O)c1ccccc1O)c1ccc2c(c1)CCO2	?	.	.	?	5µM	.
COc1cccc(/C=N/NC(=O)CSc2nnc(C)n2-c2ccccc2)c1O	20µM	.	.	?	7.1µM	.
CCNc1ncc2nc(-c3ccc(OC)cc3)c(=O)n(Cc3ccc(F)cc3)c2n1	.	/	/	/	.	/
O=C(NC(=S)NC(CO)c1ccccc1)c1ccc(F)cc1 (stereo unspecified)	.	.	.	.	?	.
Cc1ccccc1OCC(=O)Nc1ccc([N+](=O)[O-])cc1	.	.	.	.	.	.
SMILES	VP16 counter	Mito fusion yeast	Integrin act MD	BCR signal inh	RORgamma inh	uPA generation
COc1ccc(OC)c2c(=S)c3ccccc3[nH]c12	.	/	/	/	.	/
CN(C)c1ccc(-c2nc(N3CCNCC3)c3ccccc3n2)cc1	.	/	/	/	?	/
CCCCC(=O)NC(=S)Nc1ccccc1N1CCCCC1	8.9µM	.	.	.	4.5µM	.
COc1cccc(NC(=O)CN2C(=O)COc3ccc(S(=O)(=O)N4CCOCC4)cc32)c1	.	.	.	.	.	.
Cn1c(COc2ccc(Br)cc2)nnc1SC1CCc2ccccc2C1=O (stereo unspecified)	?	.	?	.	22µM	.
N/C(=N\OC(=O)c1cccc(Br)c1)c1ccccn1	17.8µM	.	.	?	10µM	?
O=c1c(-c2cccs2)nc2cnc(N3CCNCC3)nc2n1-c1ccccc1	.	/	/	/	.	/
COc1ccc(-n2c(COc3cccc(C)c3)nnc2SCC(=O)O)cc1	.	.	.	.	.	.
CCOC(=O)c1c(NC(=S)Nc2cc([N+](=O)[O-])ccc2OC)sc2c1CCCCC2	4µM	.	/	.	5.6µM	/
COc1ccc(N2C(=O)CC(Sc3ncn[nH]3)C2=O)c(OC)c1 (stereo unspecified)	22µM	.	.	.	3.2µM	.
CSCc1cc(N(C)c2ccccc2)nc(-c2ccccn2)n1	3.16µM	.	.	.	0.562µM	.
C=CCn1c(SCC(=O)Nc2ccc(-c3nc4ccc(C)cc4s3)cc2)nnc1-c1ccncc1	.	.	?	.	.	.
CCS(=O)(=O)c1ncc(Cl)c(C(=O)Nc2ccccc2OC)n1	1.4µM	.	.	.	?	.
COc1ccc(/C=N/NC(=S)Nc2ccccc2)cc1COc1ccc(F)cc1	0.891µM	.	.	?	0.355µM	.
O=C(Oc1cccc2cccnc12)c1cccc(-n2cnnn2)c1	.	.	.	.	.	.
COc1ccc(C(=O)NC2CCN(CC(=O)NCc3ccccc3)CC2)cc1	.	.	.	.	.	.
O=C(C=Cc1cccs1)c1cccs1	/	/	.	/	/	.
Cc1cc(N2CCN(C)CC2)ccc1NC(=O)c1c2c(nc3ccccc13)CCN(Cc1ccccc1)C2	11µM	.	.	?	11µM	.
COc1ccc(-c2cn[nH]c2-c2ccc(OCc3ccc([N+](=O)[O-])cc3)cc2O)cc1	2µM	.	?	.	2.8µM	.
CCNC(=S)Nc1sc2c(c1C#N)CCC(C)C2 (stereo unspecified)	?	.	?	.	11µM	.
CC(NC(=O)CCN1N=C(c2ccccc2)CCC1=O)c1ccc2c(c1)OCCO2 (stereo unspecified)	.	.	/	.	.	/
Cc1cccc(OCc2nc(C#N)c(NCc3ccc4c(c3)OCO4)o2)c1	.	7.1µM	.	?	.	.
Cc1nc(NC(=S)Nc2ccccc2)sc1C	5.01µM	.	?	?	0.891µM	?
Cc1ccc(Nc2nc3ccccc3c(=O)s2)cc1C	3.55µM	/	.	.	2.82µM	.
CCCCN(C(=O)CCC(=O)Nc1cc(C)on1)C(C(=O)NC1CCCC1)c1ccccc1OCC (stereo unspecified)	.	.	.	.	.	.
Cc1cc(C)n(-c2nc3ccccc3c(=O)n2OCc2ccc(Cl)cc2)n1	?	.	.	.	10µM	.
O=C(Nc1ccc(F)c(Cl)c1)C1CCCN(C2=NS(=O)(=O)c3ccccc32)C1 (stereo unspecified)	/	.	.	.	/	.
Cc1cccc(NC(=O)CSc2nc3ccccc3c(=O)n2CC2CCCO2)c1 (stereo unspecified)	/	/	.	?	/	.

High-throughput results deposited in PubChem by National Center for Advancing Translational Sciences (NCATS).
